Compound activity: PubChem, The Scripps Research Institute Molecular Screening Center
The entries come from a sample that favours hits as a whole.
SF-1 inh = SF-1 (human) inhibition; CHO-K1 Gal4-SF-1 LBD luciferase reporter; Q13285; inhibition, % at 10 µM; 65,000 compounds, 0.55% hits;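 active = inhibition above the mean inhibition of all tested compounds plus 3 SD, cut at about 48% in these data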;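 note: 0% = SF-1 transfected cells with DMSO and 100% = mock-transfected cells lacking SF-1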
Target sequence (Q13285 whole entry, looked up, the tested form may be a part): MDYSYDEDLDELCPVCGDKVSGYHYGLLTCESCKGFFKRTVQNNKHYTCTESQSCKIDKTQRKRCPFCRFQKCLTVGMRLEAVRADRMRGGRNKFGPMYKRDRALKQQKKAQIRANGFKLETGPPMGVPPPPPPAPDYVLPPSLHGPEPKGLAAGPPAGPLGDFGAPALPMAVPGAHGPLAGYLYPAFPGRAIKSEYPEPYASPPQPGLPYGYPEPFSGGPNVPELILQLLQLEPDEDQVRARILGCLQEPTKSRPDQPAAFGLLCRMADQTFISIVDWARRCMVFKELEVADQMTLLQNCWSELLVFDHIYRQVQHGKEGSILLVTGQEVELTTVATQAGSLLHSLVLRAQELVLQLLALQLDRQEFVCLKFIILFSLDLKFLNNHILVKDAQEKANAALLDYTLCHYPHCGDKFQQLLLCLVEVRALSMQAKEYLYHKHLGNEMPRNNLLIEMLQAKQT
An asterisk follows results filed as active.

SMILES	SF-1 inh
c1ccc(-c2n[nH]c(-c3ccccn3)n2)nc1	-78
CN(C)c1ccc2c(c1)OC(N)=C(C#N)C2c1cccc(F)c1 (centres undefined)	56*
COc1ccc(-c2nnc(SCCC(=O)O)n2C)cc1OC	14
CCN(CC)c1ccc(C=N/C(C#N)=C(\N)C#N)cc1	-57
COCCNc1ncnc2c1cnn2-c1ccc(Cl)cc1	-68
COc1ccc(OC)c(NC(=O)CCN2CCCC(C)C2)c1 (centres undefined)	-1
CC(C)C1N=C2c3ccccc3N=C(SCc3cc(=O)n4ccccc4n3)N2C1=O (centres undefined)	28
COc1cccc(-n2c(SCC(=O)NCCc3ccccc3)nnc2-c2ccoc2C)c1	8
O=S1(=O)Nc2c(ccc3cccnc23)-c2ccccc21	91*
O=C(Nc1nnc(C2CC2)o1)c1ccc(S(=O)(=O)N2CCCc3ccccc32)cc1	49*
O=C(Nc1ccc2oc(-c3ccccc3)nc2c1)c1cccnc1	-71
CCOC(=O)c1cnn2c(C)cc(-c3ccccc3)nc12	-65
Cn1cccc1C(=O)OCc1cc(Cl)cc2c1OCOC2	-60
c1coc(CNc2nc3sc4c(c3c3ncnn23)CCCC4)c1	-7
O=C(Nc1ccc(-c2cn3ccsc3n2)cc1)c1ccc(F)c(S(=O)(=O)N2CCOCC2)c1	-57
O=C(COc1ccccc1Cl)Nc1ccc(Cl)cn1	-74
O=C1c2ccccc2C(=O)N1Cc1nc(-c2ccccc2)no1	15
COc1ccc(CCCc2nnc(SCC(=O)Nc3nccs3)n2C)cc1C	-1
CC(C)c1ccc2oc(-c3cc(N)ccc3O)nc2c1	60*
CCOc1ccc(C2=Nn3c(nnc3-c3ccccc3OC)SC2)cc1	73*
Cc1cc(C)nc(SCC(=O)N2CCCCC2)n1	8
c1ccc(-c2nc(N3CCCCCC3)c3ccccc3n2)nc1	86*
COc1ccc(-c2ccc(CCC(=O)O)n2C(C)C)cc1	-19
c1ccc2c(c1)CCN(c1nc3cc4c(cc3s1)OCCO4)C2	60*
C=CCSc1nncn1/N=C/c1ccc(OC)cc1	-83
SMILES	SF-1 inh
Cc1c(C(=O)O)oc2ccc(S(=O)(=O)NCc3ccc4c(c3)OCO4)cc12	-4
COc1cc(C(=O)Nc2ccc(N(C)C)cc2)cc(OC)c1OC	-62
O=c1[nH]c(CN2CCN(Cc3ccccc3)CC2)nc2sc3c(c12)CCC3	-5
COCCn1c(C)cc(C(=O)CSc2nc3ccccc3c(=O)[nH]2)c1C	-8
c1cncc(-c2nnc(SCc3nc4ccccc4[nH]3)o2)c1	56*
COc1cc(NC(=O)N[C@H](C(=O)O)C(C)C)cc(OC)c1	-17
CCCCP(=O)(CCCC)c1ccccc1C(=O)O	-10
CN(C)S(=O)(=O)c1ccc(C(=O)Nc2ccc(CN3CCCC3)cc2)cc1	11
Cc1ccc(CNC(=O)c2cn(C3CCCC3)c(=O)c3c2c2ccccc2n3C)o1	16
C/C(NCc1cccnc1)=C(\C#N)C(=O)NCc1ccccc1	5
COc1ccccc1NC(=O)N1CCN(c2ccccn2)CC1	13
NC(Cc1cccc2nsnc12)C(=O)O (centres undefined)	-5
COc1cc(CNC2CCC(C)C2)cc(OC)c1 (centres undefined)	6
Nc1ccc2oc(CCc3ccccc3)nc2c1	-79
Cc1ccccc1NC(=O)N1CCCC(c2nc(-c3ccc(C(C)C)cc3)no2)C1 (centres undefined)	51*
c1ccc(OCCSc2nnc3sc4ccccc4n23)cc1	54*
Cc1cnc(C(=O)Nc2cccc3cccnc23)cn1	61*
CC1(c2ccccc2)NC(=O)N(CCN2C(=O)c3ccccc3C2=O)C1=O (centres undefined)	-3
COc1ccc(C)cc1NC(=O)C1CCCN(S(=O)(=O)c2c(C)noc2/C=C/N(C)C)C1 (centres undefined)	6
c1ccc(-c2noc(-c3ccc4ccccc4c3)n2)cc1	50*
C=CCc1c(C)nc(SC)nc1Nc1ccc(C(C)=O)cc1	-14
O=C(Nc1ccc2c(c1)OCCO2)c1c(F)cccc1F	-56
Cc1cc(C)n(-c2nc(C)nc3sc4c(c23)CCC(C)C4)n1 (centres undefined)	5
Cc1sc(NC(=O)c2ccco2)c(C(c2cccnc2)N2CCN(c3ccc(F)cc3)CC2)c1C (centres undefined)	48*
Cc1cc(=O)oc2cc(OCC(=O)OCc3nnc(-c4ccccc4)o3)ccc12	-6
SMILES	SF-1 inh
CCc1sc(C(=O)N2CCN(S(C)(=O)=O)CC2)cc1Br	5
COc1cc([C@@H]2c3cc4c(cc3[C@H](O)[C@H]3COC(=O)[C@H]23)OCO4)cc(OC)c1OC	78*
CC1(C)CC(=O)C2=C(C1)Nc1ccccc1N=C2	-58
CC(C)CCn1c(Sc2nc3ccccc3s2)nc2c1c(=O)[nH]c(=O)n2C	12
CC1CCN(C(=O)c2ccc(NC(=O)C3CCCO3)cc2)CC1 (centres undefined)	-6
CCSc1nnc(Nc2ccccc2)s1	-54
O=C(Nc1ccc(Br)cn1)c1ccc2nccnc2c1	-69
Clc1ccc(-n2ncc3c(N4CCCC4)ncnc32)cc1	61*
CN(Cc1ccccc1)C(=O)CCNS(=O)(=O)c1ccc2c(c1)oc(=O)n2C	7
O=S(=O)(NCCc1cn2ccccc2n1)c1cccs1	-18
CCCc1nnc(NC(=O)CN2C(=O)C3C4C=CC(C4)C3C2=O)s1 (centres undefined)	-18
Cc1ccc(-n2nc(C)c(C3C(C#N)=C(N)OC4=C3C(=O)CC(C)(C)C4)c2Cl)cc1 (centres undefined)	-57
O=C(NC1CCCCC1)c1ccc(S(=O)(=O)N2CCCCC2)cc1	-14
Cn1nc(CC(=O)Nc2ccc3c(c2)OCCO3)c2ccccc2c1=O	62*
O=C(CN(Cc1ccco1)C(=O)CNS(=O)(=O)c1ccc(F)cc1)NCCc1ccccc1	-2
CN(C1CCS(=O)(=O)C1)S(=O)(=O)c1ccc(C2CCCCC2)cc1 (centres undefined)	6
Brc1ccc(-c2nc(-c3ccccc3)no2)o1	-63
Cn1c(SCC(=O)Nc2cc(=O)n(C)c(=O)n2C)nnc1-c1cccs1	-6
O=C(CSc1cccc2cccnc12)NCc1ccco1	12
Clc1ccc2nc(N3CCCCC3)sc2c1	-65
CCCc1nc(-c2ccc(-c3ccc(F)cc3)cc2)no1	-53
CC1CCCN(c2ccc(C(=O)NCC3CCCO3)cn2)C1 (centres undefined)	-58
CC1=CC(=C2C(=O)c3ccccc3C2=O)C=C(C)O1	-42
CCC(C)NS(=O)(=O)c1ccc(NC(=O)c2c(-c3ccccc3)noc2C)cc1 (centres undefined)	-11
Nc1nsc2ccccc12	58*
SMILES	SF-1 inh
COc1cccc(-c2nnc(SCC(=O)N3CCCC3=O)n2-c2ccccc2)c1	-3
COc1ccc(C(=O)NC(=O)Nc2cc(C)ccn2)cc1	89*
COc1ccccc1NC(=O)c1cnc2n(c1=O)CCS2	-29
Cc1ccc2oc(=O)c3cnn(CC(=O)NCCC(C)C)c3c2c1	14
Brc1cccc(-c2nnc(-c3ccccc3)o2)c1	-60
CC(C(=O)N1CCCCC1)N1C(=O)c2ccccc2C1=O (centres undefined)	4
Cn1cnnc1SCc1ccc(C#N)cc1Cl	14
COc1ccc(C(=O)Nc2nc3ccccc3[nH]2)cc1OC	-50
CC1=C(c2ccc(C)cc2)S(=O)(=O)N(CC(=O)O)C1=O	3
COC(=O)c1cn(C(C)C(=O)NCc2ccco2)c2ccccc12 (centres undefined)	13
CCOC(=O)C1CCCN(c2ncnc3c2cnn3-c2ccc(OC)cc2)C1 (centres undefined)	-58
O=C(C1CC1)N1CCN=C1SCc1cccc(F)c1	1
O=C(CCc1nc(-c2ccccc2F)no1)NCCc1ccccc1Cl	-2
O=C(Nc1nc(-c2ccc(Cl)s2)cs1)c1ccncc1	63*
CCC1(CC)C(=O)N=C2c3ccccc3C(=O)N21	7
